According to PubChem BioAssay (NCI):
This is part of a sample that, as a whole, favours compounds with a hit. Of some 83,000 tested, about 20% had one in any assay.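 Activity criterion: percent growth below 10, measured after cells in 96-well plates were exposed to a single compound concentration for 48 hours.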 Calls of active or inactive are those of the source.

Tests used:
Assay in all cases: NCI-60 one-dose screen, 48 h (100 = growth as untreated, 0 = no growth, -100 = all killed)
Conditions in all cases: 10 µM unless noted
SR leukemia = tested on: SR leukemia
RPMI-8226 leukemia = tested on: RPMI-8226 leukemia
OVCAR-8 ovarian = tested on: OVCAR-8 ovarian
OVCAR-5 ovarian = tested on: OVCAR-5 ovarian
OVCAR-4 ovarian = tested on: OVCAR-4 ovarian
SK-OV-3 ovarian = tested on: SK-OV-3 ovarian
OVCAR-3 ovarian = tested on: OVCAR-3 ovarian
HS 578T breast = tested on: HS 578T breast
NCI/ADR-RES ovarian = tested on: NCI/ADR-RES ovarian
T-47D breast = tested on: T-47D breast
BT-549 breast = tested on: BT-549 breast
MDA-MB-435 melanoma = tested on: MDA-MB-435 melanoma
SW-620 colon = tested on: SW-620 colon
MCF7 breast = tested on: MCF7 breast
HCC-2998 colon = tested on: HCC-2998 colon
KM12 colon = tested on: KM12 colon
IGROV1 ovarian = tested on: IGROV1 ovarian
HCT-116 colon = tested on: HCT-116 colon

Measured: growth

O=[N+]([O-])c1cc(S(=O)(=O)c2ccc(F)c([N+](=O)[O-])c2)ccc1F
active: SR leukemia 9.57% | RPMI-8226 leukemia 6.35%
inactive: OVCAR-8 ovarian 80.9% | OVCAR-5 ovarian 122% | OVCAR-4 ovarian 112% | SK-OV-3 ovarian 117% | OVCAR-3 ovarian 101% | HS 578T breast 80.6% | NCI/ADR-RES ovarian 108% | T-47D breast 95.8% | BT-549 breast 107% | MDA-MB-435 melanoma 103% | SW-620 colon 48% | MCF7 breast 58.5% | HCC-2998 colon 112% | KM12 colon 80.2%

Cc1[c-]onc1C.Cc1[c-]onc1C.[Ag].[Ag].[NH-]S(=O)(=O)c1ccc(N=Nc2cc(N=Nc3ccc(S([NH-])(=O)=O)cc3)c3c(NC(=O)C(Cl)Cl)cccc3c2OC(=O)C(Cl)Cl)cc1
active: T-47D breast -11.9%
inactive: SR leukemia 81.4% | RPMI-8226 leukemia 80.4% | OVCAR-8 ovarian 69.1% | OVCAR-5 ovarian 125% | OVCAR-4 ovarian 93.9% | SK-OV-3 ovarian 111% | IGROV1 ovarian 73% | HS 578T breast 85.2% | NCI/ADR-RES ovarian 96.9% | BT-549 breast 94.6% | MDA-MB-435 melanoma 74.3% | SW-620 colon 58.1% | HCT-116 colon 71.9% | HCC-2998 colon 107% | KM12 colon 71.5%

Nc1ccc(Cl)cn1
inactive: SR leukemia 113% | RPMI-8226 leukemia 101% | OVCAR-8 ovarian 101% | OVCAR-5 ovarian 101% | OVCAR-4 ovarian 97.4% | SK-OV-3 ovarian 93.6% | IGROV1 ovarian 104% | HS 578T breast 99.7% | NCI/ADR-RES ovarian 98.7% | T-47D breast 86.7% | BT-549 breast 104% | MDA-MB-435 melanoma 106% | SW-620 colon 102% | MCF7 breast 94.7% | HCT-116 colon 95.4% | HCC-2998 colon 113% | KM12 colon 100%

Cc1cc(N(CCCNc2ccnc3cc(Cl)ccc23)Cc2ccco2)nc(Cl)n1
inactive: SR leukemia 21.7% | RPMI-8226 leukemia 18.6% | OVCAR-8 ovarian 41.2% | OVCAR-5 ovarian 69.3% | OVCAR-4 ovarian 54.1% | SK-OV-3 ovarian 58.7% | IGROV1 ovarian 51.8% | HS 578T breast 75.4% | NCI/ADR-RES ovarian 45.7% | T-47D breast 21.8% | BT-549 breast 35.2% | MDA-MB-435 melanoma 72.2% | SW-620 colon 66.2% | MCF7 breast 42.4% | HCT-116 colon 28.2% | HCC-2998 colon 75.2% | KM12 colon 65.7%

CN1CCN(c2nc(-c3cccc4ccccc34)nc3sc4c(c23)CCCCCC4)CC1
inactive: SR leukemia 47.1% | RPMI-8226 leukemia 79.3% | OVCAR-8 ovarian 93% | OVCAR-5 ovarian 90.2% | OVCAR-4 ovarian 83.8% | SK-OV-3 ovarian 89.2% | IGROV1 ovarian 72.6% | HS 578T breast 86.1% | NCI/ADR-RES ovarian 87.4% | T-47D breast 67.2% | BT-549 breast 91.9% | MDA-MB-435 melanoma 93.3% | MCF7 breast 68.2% | HCT-116 colon 67.9% | HCC-2998 colon 95.8% | KM12 colon 98.8%

C=C1C(=O)O[C@H]2[C@H]1CC/C(COC(=O)NCc1c[nH]c3ccccc13)=C\CC[C@@]1(C)O[C@@H]21
active: SR leukemia 4.39% | RPMI-8226 leukemia 4.57% | SW-620 colon 2.62% | HCT-116 colon -12.3%
inactive: OVCAR-8 ovarian 39.4% | OVCAR-5 ovarian 86.1% | OVCAR-4 ovarian 58.1% | SK-OV-3 ovarian 86.5% | IGROV1 ovarian 21.2% | HS 578T breast 87.1% | NCI/ADR-RES ovarian 78.8% | T-47D breast 37.8% | BT-549 breast 50.7% | MDA-MB-435 melanoma 46.9% | MCF7 breast 17.1% | HCC-2998 colon 97.9% | KM12 colon 96.9%

COC(=O)[C@]12CC[C@@H](C(C)=O)[C@@H]1[C@H]1CC[C@@H]3[C@@]4(C)C/C(=C/c5cccnc5)C(=O)C(C)(C)[C@@H]4CC[C@@]3(C)[C@]1(C)CC2
inactive: SR leukemia 12.3% | OVCAR-8 ovarian 38.7% | OVCAR-5 ovarian 114% | OVCAR-4 ovarian 26.7% | SK-OV-3 ovarian 93.7% | IGROV1 ovarian 85.8% | HS 578T breast 74.8% | NCI/ADR-RES ovarian 52.5% | T-47D breast 24.4% | BT-549 breast 46% | SW-620 colon 25.3% | MCF7 breast 19.2% | HCC-2998 colon 75.8% | KM12 colon 60.5%
active: RPMI-8226 leukemia 2.88% | HCT-116 colon 3.92%

Nc1nc(N)c2nc3c(nc2n1)CCCCCCCCCC3
inactive: SR leukemia 32.2% | RPMI-8226 leukemia 85.6% | OVCAR-8 ovarian 39.9% | OVCAR-5 ovarian 69.4% | OVCAR-4 ovarian 61.9% | SK-OV-3 ovarian 78.9% | IGROV1 ovarian 37.1% | HS 578T breast 72.6% | NCI/ADR-RES ovarian 52.9% | T-47D breast 82.1% | BT-549 breast 74.5% | SW-620 colon 34.3% | MCF7 breast 46.2% | HCT-116 colon 21.4% | HCC-2998 colon 39.2% | KM12 colon 61.4%

O=C(/C=C\c1ccc2c(c1)OCO2)/C=C/c1ccc2c(c1)OCO2
active: RPMI-8226 leukemia -9.97% | HCT-116 colon -12.5% | KM12 colon 8.55%
inactive: SR leukemia 10.5% | OVCAR-8 ovarian 101% | OVCAR-5 ovarian 108% | OVCAR-4 ovarian 84.9% | SK-OV-3 ovarian 92% | IGROV1 ovarian 88.9% | OVCAR-3 ovarian 69.5% | NCI/ADR-RES ovarian 92.1% | T-47D breast 75.6% | BT-549 breast 67.2% | MCF7 breast 13.2% | HCC-2998 colon 41.4%

Cc1ccnc2c(OCc3ccccc3)cccc12
inactive: SR leukemia 101% | RPMI-8226 leukemia 99.2% | OVCAR-8 ovarian 115% | OVCAR-5 ovarian 93.1% | OVCAR-4 ovarian 72.2% | SK-OV-3 ovarian 112% | IGROV1 ovarian 87.5% | HS 578T breast 92.2% | NCI/ADR-RES ovarian 86.1% | T-47D breast 72.8% | BT-549 breast 101% | MDA-MB-435 melanoma 90.2% | SW-620 colon 92% | MCF7 breast 38.3% | HCT-116 colon 92.4% | HCC-2998 colon 86.6% | KM12 colon 82.8%

Cc1cc2nc3c4cc([N+](=O)[O-])cc([N+](=O)[O-])c4n(CCN(C)C)c3nc2cc1C
active: SR leukemia 5.05%
inactive: RPMI-8226 leukemia 67.5% | OVCAR-8 ovarian 61.4% | OVCAR-5 ovarian 87.8% | OVCAR-4 ovarian 90.8% | SK-OV-3 ovarian 90.2% | IGROV1 ovarian 60.2% | HS 578T breast 90.2% | NCI/ADR-RES ovarian 57.8% | T-47D breast 73.6% | BT-549 breast 90.7% | MDA-MB-435 melanoma 92.1% | SW-620 colon 45.6% | MCF7 breast 63.2% | HCC-2998 colon 88.2% | KM12 colon 77.1%

NCCn1cc(-c2nc(-c3c[nH]c4ncccc34)cs2)c2cc(Br)ccc21
active: SW-620 colon 7.12%
inactive: SR leukemia 15.2% | RPMI-8226 leukemia 43.3% | OVCAR-8 ovarian 91.6% | OVCAR-5 ovarian 89.4% | OVCAR-4 ovarian 54.7% | SK-OV-3 ovarian 90.8% | IGROV1 ovarian 43.6% | HS 578T breast 83.1% | NCI/ADR-RES ovarian 90% | T-47D breast 44.8% | BT-549 breast 97.8% | MDA-MB-435 melanoma 84.8% | MCF7 breast 30.7% | HCT-116 colon 66.6% | HCC-2998 colon 100%

C=C(C)[C@@H]1CC[C@]2(CN)CC[C@]3(C)[C@H](CC[C@@H]4[C@@]5(C)CCC(=O)NC(C)(C)[C@@H]5CC[C@]43C)[C@@H]12
inactive: RPMI-8226 leukemia 37.9% | OVCAR-8 ovarian 66.5% | OVCAR-5 ovarian 97.8% | OVCAR-4 ovarian 70.7% | SK-OV-3 ovarian 92% | IGROV1 ovarian 70.3% | HS 578T breast 84.1% | NCI/ADR-RES ovarian 70% | T-47D breast 53.9% | BT-549 breast 80.8% | MDA-MB-435 melanoma 92.7% | SW-620 colon 75.9% | MCF7 breast 41.5% | HCC-2998 colon 97.7% | KM12 colon 81%
active: SR leukemia -27.1%

O=C1CCC/C=C\C[C@H]2C=C(Cl)C(=O)/C2=C/C[C@H](CCCCC(F)(F)F)OC(=O)CCC/C=C\C[C@H]2C=C(Cl)C(=O)/C2=C/C[C@H](CCCCC(F)(F)F)O1
inactive: OVCAR-4 ovarian 19.7% [7.5 µM] | HS 578T breast 21.8% [7.5 µM] | NCI/ADR-RES ovarian 12.5% [7.5 µM]
active: SR leukemia -14.6% [7.5 µM] | RPMI-8226 leukemia -14.9% [7.5 µM] | OVCAR-8 ovarian -4.7% [7.5 µM] | OVCAR-5 ovarian -33.6% [7.5 µM] | SK-OV-3 ovarian -2.87% [7.5 µM] | IGROV1 ovarian -48.2% [7.5 µM] | T-47D breast -7.29% [7.5 µM] | BT-549 breast -43.8% [7.5 µM] | MDA-MB-435 melanoma -14.3% [7.5 µM] | HCT-116 colon -93.4% [7.5 µM] | HCC-2998 colon -54.7% [7.5 µM] | KM12 colon -60.3% [7.5 µM]

CCCCCCCC(=O)SCC/C=C/[C@@H]1CC(=O)NCc2cccc(n2)CN(Cc2ccc3ccccc3c2)CC(=O)N[C@@H](C(C)C)C(=O)O1
active: SR leukemia 3.23% | HCT-116 colon 5.36%
inactive: RPMI-8226 leukemia 32.6% | OVCAR-8 ovarian 22.7% | OVCAR-5 ovarian 26.2% | OVCAR-4 ovarian 66.3% | SK-OV-3 ovarian 24.5% | IGROV1 ovarian 53.2% | HS 578T breast 34.9% | NCI/ADR-RES ovarian 30.8% | T-47D breast 44.5% | BT-549 breast 88.1% | MDA-MB-435 melanoma 37.4% | SW-620 colon 76.8% | MCF7 breast 26.5% | HCC-2998 colon 49.5% | KM12 colon 38.8%

Cc1cccc(C)c1NC(=O)CSC(=S)N1CCN(CCOCCO)CC1
inactive: SR leukemia 102% | RPMI-8226 leukemia 108% | OVCAR-8 ovarian 106% | OVCAR-5 ovarian 96.9% | OVCAR-4 ovarian 102% | SK-OV-3 ovarian 110% | IGROV1 ovarian 96.5% | HS 578T breast 104% | NCI/ADR-RES ovarian 99.5% | T-47D breast 103% | BT-549 breast 102% | MDA-MB-435 melanoma 108% | SW-620 colon 104% | MCF7 breast 98.1% | HCT-116 colon 108% | HCC-2998 colon 97.6% | KM12 colon 98.5%

COc1ccc(/C=C/C(=O)NCCO)cc1
inactive: SR leukemia 91.9% | RPMI-8226 leukemia 105% | OVCAR-8 ovarian 96.4% | OVCAR-5 ovarian 88.2% | OVCAR-4 ovarian 103% | SK-OV-3 ovarian 94.2% | IGROV1 ovarian 98.3% | HS 578T breast 92.4% | NCI/ADR-RES ovarian 104% | T-47D breast 89.8% | BT-549 breast 102% | MDA-MB-435 melanoma 104% | SW-620 colon 99.3% | MCF7 breast 94.8% | HCT-116 colon 101% | HCC-2998 colon 103% | KM12 colon 103%

COC(=O)CNc1nc(N(C)O)nc(N(C)O)n1
inactive: SR leukemia 34.3% | RPMI-8226 leukemia 36.4% | OVCAR-8 ovarian 34.3% | OVCAR-5 ovarian 87.7% | OVCAR-4 ovarian 29.3% | SK-OV-3 ovarian 50.8% | IGROV1 ovarian 48% | HS 578T breast 77.8% | NCI/ADR-RES ovarian 21.3% | T-47D breast 64.8% | BT-549 breast 66.9% | MDA-MB-435 melanoma 65.7% | SW-620 colon 42.8% | MCF7 breast 30.7% | HCT-116 colon 13.8% | HCC-2998 colon 23.4% | KM12 colon 45.2%
